Bioassay records deposited in PubChem BioAssay by several laboratories.
tim23-1 inh – growth inhibitors of tim23-1 mutant yeast, primary screen, luminescence, uHTS. S. cerevisiae tim23-1 growth, BacTiter-Glo luminescence, 24 h. inhibition, % at 20 µM. 1.3% of 330,000 active. AID 463212, 2010;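 active means growth inhibition of the mutant yeast at or above 50%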;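 further: temperature-sensitive mutant grown at 25 °C; plate controls were DMSO-treated mutant yeast for no effect and medium wells lacking yeast for full effect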
NALP3 yeast inh – NALP3 inflammasome inhibitors in reconstituted yeast, primary screen, luminescence, uHTS; inhibition, % at 10 µM; Yeast reconstituted NLRP3/ASC/caspase-1, beta-gal luminescence, 24 h; 0.39% of 330,000 active;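 active means inhibition of 50% or more; inactive means inhibition below 50%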;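 further: plate controls were induced DMSO wells for no effect and uninduced yeast grown without galactose for full effect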
SKKanGAS inh – S. pyogenes SKKanGAS growth inhibitors in kanamycin, primary screen, streptokinase expression inhibitor project, SKKanGAS strain, BacTiter-Glo luminescence. 6 h. inhibition, % at 7.5 µM. 1.3% of 300,000 active. AID 1662, 2009;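 active means mean replicate score, as percent of positive control median, at least 50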;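 further: strain carries kanamycin resistance gene driven by streptokinase promoter and grows in 40 µg/ml kanamycin; loss of luminescence reflects streptokinase promoter inhibition or plain growth inhibition; 0% = median of DMSO wells and 100% = positive control at its reference dose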
TIM10 inh – growth inhibitors of isogenic TIM10 control yeast, primary screen, counter-screen for tim10-1 yeast inhibitor project, luminescence, uHTS. S. cerevisiae TIM10 strain growth, BacTiter-Glo luminescence, 24 h. inhibition, % at 10 µM. 1.4% of 330,000 active;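 active means inhibition of 40% or more at the single tested concentration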;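 further: wild-type TIM10 isogenic control strain grown at permissive 25 °C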
tim10-1 inh – growth inhibitors of tim10-1 mutant yeast, primary screen, luminescence, uHTS; 2.2% of 330,000 active; S. cerevisiae tim10-1 ts strain growth, BacTiter-Glo, 24 h; inhibition, % at 20 µM; AID 463190, 2010;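 active means inhibition of at least 40%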;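 further: mutant grown at 25 °C; 0% = DMSO wells with yeast and 100% = wells holding no yeast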
NALP1 inh – NALP1 inflammasome inhibitors in reconstituted yeast, colorimetric, S. cerevisiae, triplicate retest. S. cerevisiae NALP1/ASC/caspase-1 growth, X-gal OD620, 72 h. inhibition, % at 10 µM. 0.61% of 280,000 active; in the data active means inhibition mostly above about 24%, no sharp cut-off; inactive means mostly below about 32%
tim23-1 conf – tim23-1 mutant yeast growth inhibitors, confirmation, luminescence, single concentration | S. cerevisiae tim23-1 growth, BacTiter-Glo luminescence, 24 h | AID 463218, 2010 | inhibition, % at 20 µM | shares compounds with tim23-1 inh | 83% of 4,400 active;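 active means inhibition above about 39% in either of two replicate wells at 20 µM, limit read from the data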;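 further: temperature-sensitive tim23-1 mutant grown at 25 °C; 0% = DMSO wells with yeast and 100% = medium wells without yeast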
Starred values were filed as active, the others as inactive. An excerpt weighted towards active compounds, which were near 4.9% of everything screened.

`CCCNC(=O)N(CCOC)CC1CCCN(C2Cc3ccccc3C2)C1` (configuration not stated) gave tim23-1 inh 7.0, NALP3 yeast inh 17.3, SKKanGAS inh -5.1, TIM10 inh -6.8, tim10-1 inh 4.4 and NALP1 inh 9.6.
`O=C1OC(c2ccccc2)=NC12CC2c1ccc(Cl)cc1` (configuration not stated) gave tim23-1 inh 56.3*, NALP3 yeast inh 24.7, SKKanGAS inh -4.1, TIM10 inh 29.6, tim10-1 inh -4.8, NALP1 inh 5.8 and tim23-1 conf -69.2.
Screening N#CC(c1ccccc1O)N1N=C(c2ccccc2)CC1c1ccccc1 (configuration not stated) returned tim23-1 inh 23.3, NALP3 yeast inh 25.9, SKKanGAS inh 5.5, TIM10 inh 27.3, tim10-1 inh -39.4 and NALP1 inh -26.9.
Screening NC(=O)c1ccc(N=Cc2c(O)ccc3ccccc23)cc1 returned tim23-1 inh 57.3*, NALP3 yeast inh -4.0, SKKanGAS inh -11.6, TIM10 inh 10.9, tim10-1 inh 22.1 and tim23-1 conf 45.0*.
COC(=O)c1ccc(C(=O)N2CCCC(N3CCN(c4ccc(F)cc4)CC3)C2)nc1 (configuration not stated) was read as tim23-1 inh 16.8, NALP3 yeast inh -7.9, SKKanGAS inh -2.0, TIM10 inh 6.6, tim10-1 inh 5.8 and NALP1 inh 12.6.
For COc1ccc(C(=O)NNC(=O)c2ccccc2[N+](=O)[O-])cc1Br the results were tim23-1 inh 7.7, NALP3 yeast inh 3.4, SKKanGAS inh -3.1, TIM10 inh 0.3, tim10-1 inh 5.1 and NALP1 inh 14.9.
Screening Cc1[nH][nH]c(=O)c1C(c1ccc(-c2cccc(Cl)c2)o1)c1c(C)[nH][nH]c1=O returned tim23-1 inh 78.4*, NALP3 yeast inh 14.7, SKKanGAS inh 4.8, TIM10 inh -19.0, tim10-1 inh 3.0 and tim23-1 conf 61.9*.
Screening Fc1cccc(-c2cc3nc4c(c(N5CCC6(CC5)OCCO6)n3n2)CCCC4)c1 returned tim23-1 inh 52.5*, NALP3 yeast inh 15.4, SKKanGAS inh 6.2, TIM10 inh 30.7, tim10-1 inh 21.1, NALP1 inh 20.9 and tim23-1 conf 37.3.
Screening COc1cc(OC)c(C(=O)Nc2ccc(S(=O)(=O)N3CCCCC3)cc2)cc1OC returned tim23-1 inh 30.6, NALP3 yeast inh 11.9, SKKanGAS inh -17.5, TIM10 inh 27.4 and tim10-1 inh 25.4.
`COc1ccccc1C(=O)Nc1cccc(S(=O)(=O)N2CCCC2)c1` gave tim23-1 inh 97.8*, NALP3 yeast inh -12.3, SKKanGAS inh -5.3, TIM10 inh 2.0, tim10-1 inh 6.2, NALP1 inh -7.7 and tim23-1 conf 28.7.
`N#C/C(=C\c1ccc(OCc2ccccc2)cc1)C(N)=O` gave tim23-1 inh 62.6*, NALP3 yeast inh 13.1, SKKanGAS inh 11.2, TIM10 inh 6.1, tim10-1 inh 33.9, NALP1 inh 6.9 and tim23-1 conf 52.0*.
`Cc1nnc(SCC(=O)Nc2nsc(-c3ccc(C(C)(C)C)cc3)n2)s1` gave tim23-1 inh 51.5*, NALP3 yeast inh 7.2, SKKanGAS inh -5.8, TIM10 inh 17.8, tim10-1 inh 39.4, NALP1 inh -2.7 and tim23-1 conf 41.2*.
COc1cc2[nH]c(C(=O)N3CCN(c4ccccc4F)CC3)cc2c(OC)c1OC was read as tim23-1 inh 50.9*, NALP3 yeast inh 2.4, SKKanGAS inh -2.3, TIM10 inh 24.0, tim10-1 inh 37.0, NALP1 inh 18.3 and tim23-1 conf 38.0.
`COc1cccc(NC(=O)N2CCCC2C(=O)NCc2ccco2)c1` (configuration not stated) gave tim23-1 inh 1.6, NALP3 yeast inh -5.8, SKKanGAS inh 11.8, TIM10 inh -25.1, tim10-1 inh 8.8 and NALP1 inh 7.4.
`C=CCNC(=O)c1n[nH]c2c1CC(C(C)(C)CC)CC2` (configuration not stated) gave tim23-1 inh 52.8*, NALP3 yeast inh 11.5, TIM10 inh 21.3, tim10-1 inh 36.4 and tim23-1 conf 55.8*.
For Nn1c(SCc2ccc(Br)cc2)nnc1-c1ccncc1 the results were tim23-1 inh 15.5, NALP3 yeast inh 16.1, SKKanGAS inh 0.4, TIM10 inh 7.1, tim10-1 inh -16.2 and NALP1 inh 7.5.
For O=C(Nc1cn(-c2ccccc2)nc1-c1cccs1)c1ccco1 the results were tim23-1 inh 58.2*, NALP3 yeast inh 1.0, SKKanGAS inh -1.8, TIM10 inh 5.2, tim10-1 inh 33.7, NALP1 inh 1.2 and tim23-1 conf 47.0*.
CC(Cc1ccccc1)NC(=O)c1cc2ccccc2o1 (configuration not stated) was read as tim23-1 inh 50.9*, NALP3 yeast inh 39.5, SKKanGAS inh 3.5, TIM10 inh 23.0, tim10-1 inh -23.6, NALP1 inh 10.2 and tim23-1 conf 53.1*.
Screening Nc1cc(-c2ccccc2)nn1Cc1ccc(Cl)cc1 returned tim23-1 inh 50.4*, NALP3 yeast inh 23.1, SKKanGAS inh 22.7, TIM10 inh 14.8, tim10-1 inh 29.8, NALP1 inh -3.1 and tim23-1 conf 27.2.
`Cn1nc(-c2ccccc2F)c2cc(C(=O)Nc3ccc4c(c3)OCCO4)sc21` gave tim23-1 inh 54.4*, NALP3 yeast inh 16.4, SKKanGAS inh 26.4, TIM10 inh 27.1, tim10-1 inh 38.1, NALP1 inh 1.3 and tim23-1 conf 55.2*.
`O=C(Cn1c(C(=O)OCCO)cc2ccccc21)c1ccccc1` gave tim23-1 inh 8.7, NALP3 yeast inh 11.2, SKKanGAS inh -3.8, TIM10 inh 6.8, tim10-1 inh 11.3 and NALP1 inh 11.2.
Screening CCCN1C(=O)S/C(=C\c2ccc(N3CCOCC3)cc2C)C1=O returned NALP1 inh 16.2.
For Cc1ccc(NC(=O)Cn2cccc2)cc1C the results were tim23-1 inh 3.0, NALP3 yeast inh 12.8, SKKanGAS inh -1.7, TIM10 inh 5.5, tim10-1 inh -24.0 and NALP1 inh -4.1.
`C[C@H](CO)N1C[C@H](C)[C@@H](CN(C)S(=O)(=O)c2cccs2)Oc2ccc(NS(=O)(=O)c3ccccc3)cc2CC1=O` gave tim23-1 inh 3.3, NALP3 yeast inh 15.9, TIM10 inh 5.2 and tim10-1 inh -3.2.
CCOC(=O)C1CCCN(C(=O)CCCn2nnnc2CN2CCOCC2)C1 (configuration not stated) was read as tim23-1 inh 7.2, NALP3 yeast inh 28.1, SKKanGAS inh -4.8, TIM10 inh -2.9, tim10-1 inh 9.6 and NALP1 inh 4.7.
COc1ccc2nc(C)cc(Nc3ccc(N4CCN(C)CC4)cc3)c2c1 was read as tim23-1 inh -94.9, NALP3 yeast inh 4.6, SKKanGAS inh 6.9, TIM10 inh -161.7, tim10-1 inh -95.2 and NALP1 inh 18.5.
